The full ranking holds about 16,000 sequences; the median of “rpm ratio (pull-down/input)” is about 0.5, and the highest 2% start at about 5.5. Many of the other results were omitted from the sample, so the highest values are more common in it than they were.

The assay addresses T1, MBP-FoxP3dN (Mus musculus, UniProt Q99JB6 188-423).
T1 sequence: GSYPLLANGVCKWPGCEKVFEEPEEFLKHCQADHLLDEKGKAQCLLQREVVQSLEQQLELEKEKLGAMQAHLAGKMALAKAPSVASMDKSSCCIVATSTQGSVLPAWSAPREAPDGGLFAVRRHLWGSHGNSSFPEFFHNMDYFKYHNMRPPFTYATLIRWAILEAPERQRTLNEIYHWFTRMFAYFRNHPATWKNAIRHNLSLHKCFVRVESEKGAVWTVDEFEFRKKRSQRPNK
Put plainly: PD-seq (MBP pull-down with sequencing); 20 mM Tris-HCl pH 7.5, 100 mM NaCl, 1.5 mM MgCl2, 0.4 uM protein, 0.1 uM dsDNA library, 30 min, room temperature, amylose pull-down; high values mean tight binding. The following applies: protein: recombinant; tags: His6-MBP; chain copies: 2; dsDNA, one strand shown. In short, it runs like this:
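A degenerate double-stranded DNA library, filled in with Klenow, was added at 0.1 µM to 0.4 µM His6-MBP-tagged mouse FoxP3 or FoxP1 fragment lacking the N-terminus, expressed in E. coli. Incubation lasted 30 min at room temperature in Tris pH 7.5 buffer with NaCl and MgCl2, after which complexes were collected on amylose resin, washed three times, digested with proteinase K to free the DNA, barcoded by PCR and sequenced by Illumina. Binding is the pooled-replicate reads-per-million enrichment of pull-down over input.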
For the sequence “GATGATTGTTCTCCCAGCTGATGAATTTGTTGTGTCGAGTAAACAAATTTTCCTAATCTTTCTGTTCAAGCGCCATCTAC”, the binding signal was 8.35 RPM ratio (pull-down/input).

Take “GATGATTGTTCTCCCAGCTGATGAATTTGGTTATTCGAGTAAACAAATTTTCCTAATCTTTCTGTTCAAGCGCCATCTAC”: the binding signal is 3.56 RPM ratio (pull-down/input).

As for “GATGATTGTTCTCCCAGCTGATGAATTCAGTTCGTCGAGTAAACAAATTTTCCTAATCTTTCTGTTCAAGCGCCATCTAC”, the binding signal was 0.758 RPM ratio (pull-down/input).

As for “GATGATTGTTCTCCCAGCTGATGAATTTTTTGATTCGAGTAAACAAATTTTCCTAATCTTTCTGTTCAAGCGCCATCTAC”, the binding signal is 0.323 RPM ratio (pull-down/input).

Regarding “GATGATTGTTCTCCCAGCTGATGAATTACGCGCCTCGAGTAAACAAATTTTCCTAATCTTTCTGTTCAAGCGCCATCTAC”, the binding signal is 1.67 RPM ratio (pull-down/input).

Consider “GATGATTGTTCTCCCAGCTGATGAATTCTATATATCGAGTAAACAAATTTTCCTAATCTTTCTGTTCAAGCGCCATCTAC”, for which the binding signal was 1.18 RPM ratio (pull-down/input).

With “GATGATTGTTCTCCCAGCTGATGAATTGAGCGCATCGAGTAAACAAATTTTCCTAATCTTTCTGTTCAAGCGCCATCTAC”, the binding signal is 1.34 RPM ratio (pull-down/input).

Regarding “GATGATTGTTCTCCCAGCTGATGAATTAAAAATTTCGAGTAAACAAATTTTCCTAATCTTTCTGTTCAAGCGCCATCTAC”, the binding signal is 0.202 RPM ratio (pull-down/input).

As for “GATGATTGTTCTCCCAGCTGATGAATTTACTGGCTCGAGTAAACAAATTTTCCTAATCTTTCTGTTCAAGCGCCATCTAC”, the binding signal was 0.472 RPM ratio (pull-down/input).

In the case of “GATGATTGTTCTCCCAGCTGATGAATTTTGGCCTTCGAGTAAACAAATTTTCCTAATCTTTCTGTTCAAGCGCCATCTAC”, the binding signal was 2.06 RPM ratio (pull-down/input).

For the sequence “GATGATTGTTCTCCCAGCTGATGAATTTTCGGCATCGAGTAAACAAATTTTCCTAATCTTTCTGTTCAAGCGCCATCTAC”, the binding signal is 0.816 RPM ratio (pull-down/input).

With “GATGATTGTTCTCCCAGCTGATGAATTGTTATTGTCGAGTAAACAAATTTTCCTAATCTTTCTGTTCAAGCGCCATCTAC”, the binding signal is 6.63 RPM ratio (pull-down/input).

Consider “GATGATTGTTCTCCCAGCTGATGAATTATATATATCGAGTAAACAAATTTTCCTAATCTTTCTGTTCAAGCGCCATCTAC”, for which the binding signal is 1.27 RPM ratio (pull-down/input).

Regarding “GATGATTGTTCTCCCAGCTGATGAATTGCGCCTCTCGAGTAAACAAATTTTCCTAATCTTTCTGTTCAAGCGCCATCTAC”, the binding signal was 7.17 RPM ratio (pull-down/input).

As to “GATGATTGTTCTCCCAGCTGATGAATTATTTTGTTCGAGTAAACAAATTTTCCTAATCTTTCTGTTCAAGCGCCATCTAC”, the binding signal was 1.15 RPM ratio (pull-down/input).

As for “GATGATTGTTCTCCCAGCTGATGAATTGATCGACTCGAGTAAACAAATTTTCCTAATCTTTCTGTTCAAGCGCCATCTAC”, the binding signal was 0.33 RPM ratio (pull-down/input).

On to “GATGATTGTTCTCCCAGCTGATGAATTTATGATGTCGAGTAAACAAATTTTCCTAATCTTTCTGTTCAAGCGCCATCTAC”, for which the binding signal is 3.91 RPM ratio (pull-down/input).

Regarding “GATGATTGTTCTCCCAGCTGATGAATTACGTACATCGAGTAAACAAATTTTCCTAATCTTTCTGTTCAAGCGCCATCTAC”, the binding signal was 0.647 RPM ratio (pull-down/input).

Turning to “GATGATTGTTCTCCCAGCTGATGAATTGCATCGGTCGAGTAAACAAATTTTCCTAATCTTTCTGTTCAAGCGCCATCTAC”, the binding signal is 1.43 RPM ratio (pull-down/input).

Turning to “GATGATTGTTCTCCCAGCTGATGAATTTGTTTAGTCGAGTAAACAAATTTTCCTAATCTTTCTGTTCAAGCGCCATCTAC”, the binding signal is 7.22 RPM ratio (pull-down/input).

On to “GATGATTGTTCTCCCAGCTGATGAATTTGATGACTCGAGTAAACAAATTTTCCTAATCTTTCTGTTCAAGCGCCATCTAC”, for which the binding signal was 3.97 RPM ratio (pull-down/input).

For the sequence “GATGATTGTTCTCCCAGCTGATGAATTGTAGTTCTCGAGTAAACAAATTTTCCTAATCTTTCTGTTCAAGCGCCATCTAC”, the binding signal was 1.39 RPM ratio (pull-down/input).

“GATGATTGTTCTCCCAGCTGATGAATTGCTGCATTCGAGTAAACAAATTTTCCTAATCTTTCTGTTCAAGCGCCATCTAC”: the binding signal was 6.8 RPM ratio (pull-down/input).

Consider “GATGATTGTTCTCCCAGCTGATGAATTCGCAATTTCGAGTAAACAAATTTTCCTAATCTTTCTGTTCAAGCGCCATCTAC”, for which the binding signal was 1.92 RPM ratio (pull-down/input).

For the sequence “GATGATTGTTCTCCCAGCTGATGAATTCCCGTCTTCGAGTAAACAAATTTTCCTAATCTTTCTGTTCAAGCGCCATCTAC”, the binding signal is 0.33 RPM ratio (pull-down/input).

“GATGATTGTTCTCCCAGCTGATGAATTAACGGGTTCGAGTAAACAAATTTTCCTAATCTTTCTGTTCAAGCGCCATCTAC”: the binding signal was 0.329 RPM ratio (pull-down/input).

For the sequence “GATGATTGTTCTCCCAGCTGATGAATTGTATGTATCGAGTAAACAAATTTTCCTAATCTTTCTGTTCAAGCGCCATCTAC”, the binding signal is 4.55 RPM ratio (pull-down/input).

Consider “GATGATTGTTCTCCCAGCTGATGAATTGTTTGCCTCGAGTAAACAAATTTTCCTAATCTTTCTGTTCAAGCGCCATCTAC”, for which the binding signal was 5.67 RPM ratio (pull-down/input).

Turning to “GATGATTGTTCTCCCAGCTGATGAATTGAGACACTCGAGTAAACAAATTTTCCTAATCTTTCTGTTCAAGCGCCATCTAC”, the binding signal is 1.41 RPM ratio (pull-down/input).

“GATGATTGTTCTCCCAGCTGATGAATTGCTTTTCTCGAGTAAACAAATTTTCCTAATCTTTCTGTTCAAGCGCCATCTAC”: the binding signal is 1.42 RPM ratio (pull-down/input).

Regarding “GATGATTGTTCTCCCAGCTGATGAATTGCAGCATTCGAGTAAACAAATTTTCCTAATCTTTCTGTTCAAGCGCCATCTAC”, the binding signal was 5.93 RPM ratio (pull-down/input).

With “GATGATTGTTCTCCCAGCTGATGAATTCCTATTGTCGAGTAAACAAATTTTCCTAATCTTTCTGTTCAAGCGCCATCTAC”, the binding signal is 0.764 RPM ratio (pull-down/input).
